# Test results as given in PubChem BioAssay.
# Records with an inconclusive call do not appear. Calls of active or inactive are those of the source. Unless noted, cut-off not given; nearly all actives show AC50 up to about 30 µM.
# Assays:
# [1] = growth inhibition of DIPG glioma cells, dose response, cell-based, JHH-DIPG-1, MIPE4.0, CellTiter-Glo, qHTS (AID 1347062; cut-off not given, nearly all actives have AC50 up to about 27 µM;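 on AC50: cells exposed to compound for two days before readout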); details: JHH-DIPG-1 viability, CellTiter-Glo ATP luminescence
# [2] = growth inhibition of DIPG glioma cells, dose response, cell-based, SU-DIPG-IV, MIPE4.0, CellTiter-Glo, qHTS (AID 1347063); details: SU-DIPG-IV viability, CellTiter-Glo ATP luminescence;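 further: compound exposure lasted 48 hours before the viability readout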
# [3] = viability loss in pontine glioma line – cell-based, SU-DIPG-XXV, MIPE5.0, CellTiter-Glo, qHTS, dose response (AID 1347065; cut-off not given, nearly all actives have AC50 up to about 26 µM;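 further: cells exposed to compound for 48 hours before ATP readout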); details: CellTiter-Glo ATP luminescence
# [4] = SU-DIPG-VI glioma cell viability, MIPE4.0 library, CellTiter-Glo luminescence, qHTS (AID 1347066); details: CellTiter-Glo ATP luminescence;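 further: cells exposed to compound for 48 hours before readout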
# [5] = JHH-DIPG-1 glioma cell viability, MIPE5.0 library, CellTiter-Glo luminescence, qHTS (AID 1347067; cut-off not given, nearly all actives have AC50 up to about 26 µM;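 further: cells exposed to compound for 48 hours before readout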); details: JHH-DIPG-1 glioma viability, CellTiter-Glo ATP luminescence
# [6] = SU-DIPG-XXV glioma cell viability, MIPE5.0 library, qHTS (AID 1347068; cut-off not given, nearly all actives have IC50 up to about 30 µM;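 on IC50: cells exposed to compound for 48 hours before viability readout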)
# [7] = growth inhibition of DIPG glioma cells, dose response, cell-based, SU-DIPG-XIII, MIPE4.0, CellTiter-Glo, qHTS (AID 1347061; cut-off not given, nearly all actives have AC50 up to about 37 µM;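 further: cells exposed to compound for 48 hours before readout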); details: SU-DIPG-XIII viability, CellTiter-Glo ATP luminescence
# [8] = sensitizers of A549 cells to miR-34 induction, primary screen, imaging, A549 dox-inducible miR-34, nuclei and caspase counts (AID 1347080;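 active means compounds whose cell count with miR-34 switched on is under 0.7 times the count with it off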); details: A549 miR-34 inducible, Hoechst nuclei count, 48 h
# [9] = survival rescue of mitochondrial mutant cells in low glucose, primary screen, MELAS cybrids, Rieske KO mouse fibroblasts, CellTiter-Glo (AID 1508586;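 active means mean z-score across replicates of 1.96 or higher in either the MELAS or the Rieske mutant cell line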;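 further: z relative to plate mean and SD of compound and empty wells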)
# [10] = modifiers of HSF1 nuclear foci, imaging, Selleck Cancer Library (AID 1347162; in the data active means plate-normalised HSF1 focus index below about 0.46); details: human cells, at 10 µM; SSMD: measured here: HSF1 foci SSMD mean; cell count: measured here: cell number; plate-normalised HSF1 focus index: stronger effect = lower value
smiles,measurement,setting,value
CNC1CCC(N(Cc2cccc(-c3ccncc3)c2)C(=O)c2sc3ccccc3c2Cl)CC1 (configuration not stated),AC50,[1],14.8 µM (active)
same,AC50,[2],16.6 µM (active)
same,AC50,[3],11.8 µM (active)
same,AC50,[4],18.7 µM (active)
same,AC50,[5],20.9 µM (active)
same,IC50,[6],9.34 µM (active)
C=C1[C@H](n2cnc3c(=O)[nH]c(N)nc32)C[C@H](O)[C@H]1CO,outcome,[7],inactive
same,outcome,[4],inactive
CC[C@@H]1/C=C(\C)C[C@H](C)C[C@H](OC)[C@H]2O[C@@](O)(C(=O)C(=O)N3CCCC[C@H]3C(=O)O[C@H](/C(C)=C/[C@@H]3CC[C@H](Cl)[C@H](OC)C3)[C@H](C)[C@@H](O)CC1=O)[C@H](C)C[C@@H]2OC,outcome,[7],inactive
same,outcome,[4],inactive
CCCNC(=O)Nc1ccc(Oc2ncnc3cc(OC)c(OC)cc23)cc1Cl,outcome,[1],inactive
same,outcome,[2],inactive
same,outcome,[4],inactive
same,AC50,[5],26.3 µM (active)
same,outcome,[6],inactive
same,fold change,"[8]; stronger effect = lower value, cell number ratio, induced over uninduced",0.924 (inactive)
same,fold change,[8]; measured here: relative caspase fold change +Dox/-Dox,0.73
same,cell count,"[8]; measured here: total cells with miR-34 induction, stronger effect = lower value",7400
same,cell count,[8]; measured here: total cells without miR-34 induction,8010
same,z-score,"[9]; MELAS cybrid survival, CellTiter-Glo 48 h, stronger effect = higher value",0.782 (inactive)
same,z-score,"[9]; Rieske KO mouse fibroblast survival, CellTiter-Glo 72 h",0.0458
C=CC(=O)Nc1cc(NC(=O)c2ccc(C)c(NC(=O)c3ccno3)c2)cc(C(F)(F)F)c1,AC50,[1],16.6 µM (active)
same,AC50,[2],18.7 µM (active)
same,AC50,[4],16.6 µM (active)
Cn1cc(-c2ccncc2)c(-c2ccc(OCc3ccc4ccccc4n3)cc2)n1,outcome,[1],inactive
same,outcome,[2],inactive
same,AC50,[3],23.5 µM (active)
same,outcome,[4],inactive
same,outcome,[6],inactive
NC(CO)(CO)CCc1ccc(Sc2cccc(OCc3ccccc3)c2)cc1Cl,AC50,[1],11.8 µM (active)
same,AC50,[2],11.8 µM (active)
same,AC50,[3],9.34 µM (active)
same,AC50,[4],18.7 µM (active)
same,AC50,[5],9.34 µM (active)
CCCCCCCc1ccc(CCc2cccc(O)c2C(=O)O)cc1,outcome,[1],inactive
same,outcome,[2],inactive
same,outcome,[3],inactive
same,outcome,[5],inactive
same,outcome,[6],inactive
same,SSMD,[10],0.921
same,cell count,[10],6030
same,plate-normalised HSF1 focus index,[10],1.06 (inactive)
